# Assay results taken from PubChem BioAssay (NCATS).
# Unmarked numbers belong to inactive results. Results filed as inconclusive are left out. A call without a number means that no potency is given here. Active and inactive are the calls of the source. The call rests on the fitted dose curve; in most records, active means well fitted curve in the direction sought with a large enough effect; inconclusive means small, poorly fitted or top-dose-only effect, or another doubt; inactive means no such curve, though single readings can be large; an effect the other way counts as inactive or inconclusive.
# Assays:
# [1] = target: Glutathione peroxidase 1 (Homo sapiens) (UniProt P07203); assay: Primary qHTS Assay for Inhibitors of Recombinant Selenoprotein Glutathione Peroxidase 1 (GPX1) (AID 1845191); further: nearly all actives have a fitted effect of over 65% in size
# Glutathione peroxidase 1 (Homo sapiens), sequence (P07203 whole entry, looked up): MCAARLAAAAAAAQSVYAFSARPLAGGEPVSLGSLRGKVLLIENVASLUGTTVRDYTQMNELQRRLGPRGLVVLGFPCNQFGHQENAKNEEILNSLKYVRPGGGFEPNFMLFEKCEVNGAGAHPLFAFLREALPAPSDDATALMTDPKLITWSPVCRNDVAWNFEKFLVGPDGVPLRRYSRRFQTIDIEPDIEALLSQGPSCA
# Outline: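 Recombinant GPX1 (10 nM final) was preincubated with compound for 30 min at room temperature, then reacted with 1 mM GSH, 0.5 mM CHP, 0.5 mM NADPH and 100 nM glutathione reductase; NADPH fluorescence (340/450 nm) was read at 0 and 15 min.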
# [2] = target: Phospholipid hydroperoxide glutathione peroxidase GPX4 (Homo sapiens) (UniProt P36969); assay: Primary qHTS Assay for Inhibitors of Recombinant Selenoprotein Glutathione Peroxidase 4 (GPX4) (AID 1845192); further: nearly all actives have a fitted effect of over 65% in size; on activity change, negative = inhibition: series mostly up to about 50 µM
# Phospholipid hydroperoxide glutathione peroxidase GPX4 (Homo sapiens), sequence (P36969 whole entry, looked up): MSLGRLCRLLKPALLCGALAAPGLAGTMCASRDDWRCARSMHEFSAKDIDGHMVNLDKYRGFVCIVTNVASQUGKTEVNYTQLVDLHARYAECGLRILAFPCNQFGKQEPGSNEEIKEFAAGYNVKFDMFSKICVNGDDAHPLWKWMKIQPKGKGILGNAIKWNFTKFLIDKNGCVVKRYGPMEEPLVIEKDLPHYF
# Outline: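 GR-coupled readout: 100 nM GR, 1 mM GSH, 0.5 mM NADPH; NADPH fluorescence (ex 340/em 450 nm) read at t=0 and after 15 min RT. GPX4 200 nM, preincubated 30 min with compound; substrate 0.5 mM CHP.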
# [3] = target: Luciferin 4-monooxygenase (Photinus pyralis) (UniProt P08659); assay: Primary firefly luciferase (FLuc) qHTS assay for identification of artifact compounds. (AID 1845220); further: nearly all actives have a fitted effect of over 60% in size; on activity change, negative = inhibition: series mostly up to about 54 µM
# Outline: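 In this counter-screen for luciferase artifacts, test compounds met substrate (10 uM each luciferin and ATP) before 10 nM enzyme started the reaction. Light output was measured 5 min later.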
# [4] = Primary fluorescence-based thiol-reactive (MSTI) qHTS assay for identification of artifact compounds. (AID 1845221); further: nearly all actives have a fitted effect of over 65% in size; further: potency means the concentration at half of the fitted maximal effect;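 on activity change, negative = thiol reactive: series mostly up to about 54 µM; thiol-reactive compounds lower the probe fluorescence signal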
# Outline: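 Thiol-reactive compounds detected by quenching of 4 uM MSTI fluorescence (525/598 nm) after 1 h room-temperature dark incubation in PBS pH 7.4, 2% DMSO. qHTS titration; percent inhibition Hill-fitted against Acetyl-MSTI/MSTI controls.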
# [5] = test system: Nanoluciferase (engineered Oplophorus gracilirostris luciferase); assay: Primary Nanoluciferase (NLuc) qHTS assay for identification of artifact compounds. (AID 1845222);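 further: NLuc secreted into diluted conditioned medium of S16 cells; series mostly up to about 54 µM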
# Outline: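 Using secreted nanoluciferase in S16 culture medium (0.22 um filtered, 1:55 dilution), compounds were preincubated 15 min at RT. Signal was generated with Nano-Glo reagent (1:100) over 5 min.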
# [6] = Primary redox qHTS assay for identification of artifact compounds. (AID 1845223)
# Outline: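 Amplex Red (25 uM) and HRP (250 mU/mL) in HBSS, with compounds for 15 min, then 250 uM DTT for 30 min, room temperature, dark. Fluorescence 525/598 nm read; normalized to DMSO and 10 uM DA3003; Hill fit.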
SMILES,Potency [1],Potency [2],Potency [3],Potency [4],Potency [5],Potency [6],outcome [1],"activity change, negative = inhibition [2]",outcome [3],"activity change, negative = thiol reactive [4]","activity, negative = inhibition [5]",redox activity (% of DA3003) [6]
CC1=CC(=O)C[C@H]2[C@@H]1CC[C@@H](C)[C@]21CO[C@H](c2ccoc2)C1=O,inactive,inactive,inactive,inactive,inactive,inactive,,,,,,
C=C1CCC2C(C)(C)CC(=O)CC2(C)C1CCC(C)CCOC(C)=O (stereo not given),inactive,inactive,inactive,inactive,inactive,inactive,,,,,,
Nc1nonc1C(=Nc1ccc(F)c(Cl)c1)NO,inactive,inactive,inactive,inactive,inactive,inactive,,,,,,
CC(C)(OC1OC(CO)C(O)C(O)C1O)C1CCC(O)(CO)C2CC(O)C(C)(O)C2C1 (stereo not given),inactive,inactive,inactive,inactive,inactive,inactive,,,,,,
COC(=O)C1=CO[C@@H](O[C@@H]2O[C@H](CO[C@@H]3O[C@H](COC(=O)/C=C/c4ccc(O)cc4)[C@@H](O)[C@H](O)[C@H]3O)[C@@H](O)[C@H](O)[C@H]2O)[C@@H]2C(CO)=CC[C@H]12,inactive,inactive,inactive,inactive,inactive,inactive,,,,,,
C=C(C(=O)O)[C@@H]1CC=C2CCC[C@H](C)[C@@]2(C)C1,inactive,inactive,inactive,inactive,inactive,inactive,,,,,,
C=C1C[C@]23C[C@H]1CC[C@H]2[C@]1(C)CCC[C@@]2(CO)C(=O)O[C@H]([C@H]21)[C@@H]3O,inactive,inactive,inactive,inactive,inactive,inactive,,,,,,
CN[C@@H]1[C@@H](O)[C@@H](O[C@@H]2[C@@H](O)[C@H](O[C@H]3O[C@H](CN)[C@@H](O)[C@H](O)[C@H]3O)[C@@H](N)C[C@H]2NC(=O)[C@@H](O)CN)OC[C@]1(C)O,inactive,inactive,inactive,inactive,inactive,inactive,,,,,,
COc1cc(C2c3cc(O)c(OC)cc3CC(CO)C2CO)ccc1O (stereo not given),inactive,inactive,inactive,8.26 µM (active),inactive,inactive,,,,,,
Cc1coc2c1CC1OC1(C)CCC1OC1(C)C2 (stereo not given),inactive,inactive,inactive,inactive,inactive,inactive,,,,,,
CCC(C)(O)C(O)C(=O)OCc1ccc(O[C@@H]2O[C@H](CO)[C@@H](O)[C@H](O)[C@H]2O)c(OC)c1 (stereo not given in full),inactive,inactive,inactive,inactive,inactive,inactive,,,,,,
CC(=O)O[C@@]1(C)C[C@@H](O)[C@]2(O)C=CO[C@@H](O[C@@H]3O[C@H](CO)[C@@H](O)[C@H](O)[C@H]3O)[C@@H]21,inactive,inactive,inactive,inactive,inactive,inactive,,,,,,
COc1cc([C@H]2OC[C@]3(OC(C)=O)[C@@H](c4ccc(O[C@@H]5O[C@H](CO)[C@@H](O)[C@H](O)[C@H]5O)c(OC)c4)OC[C@H]23)ccc1O,inactive,inactive,inactive,inactive,inactive,inactive,,,,,,
CC(C#N)C(C)O[C@@H]1O[C@H](CO)[C@@H](O)[C@H](O)[C@H]1O (stereo not given in full),inactive,inactive,inactive,26.7 µM (active),inactive,inactive,,,,,,
O=C(O)Cc1nn(Cc2nc3cc(C(F)(F)F)ccc3s2)c(=O)c2nccnc12,inactive,inactive,inactive,inactive,inactive,inactive,,,,,,
C=CC(C)(O)CC/C=C(\C)C(=O)OC1CC2(C(=O)O)CCC3(C)C(=CCC4C5(C)CCC(OC6OC(COC7OCC(O)C(O)C7O)C(O)C(OC7OCC(O)C(O)C7O)C6OC6OC(CO)C(O)C(O)C6OC6OCC(O)C(O)C6O)C(C)(C)C5CCC43C)C2CC1(C)C (stereo not given),,,,,,,inactive [at 9.52 µM],-6.88% [at 9.73 µM],inactive [at 11.6 µM],122% [at 11.5 µM],2.64% [at 11.6 µM],11.8% [at 11.5 µM]
CC1(C)CC[C@]2(C(=O)O)CC[C@]3(C)C(=CCC4[C@@]5(C)CC[C@H](O[C@@H]6O[C@H](C(=O)O)[C@@H](O)[C@H](O)[C@H]6O)C(C)(CO)C5CC[C@]43C)C2C1 (stereo not given in full),inactive,inactive,inactive,inactive,inactive,inactive,,,,,,
COC(=O)c1ccc(O[C@@H]2O[C@H](CO)[C@@H](O)[C@H](O)[C@H]2O)c(OC)c1,inactive,inactive,inactive,16.5 µM (active),inactive,inactive,,,,,,
CCC(C)(O)C(O)C(=O)OCc1ccc(O[C@@H]2O[C@H](CO)[C@@H](O)[C@H](O)[C@H]2O)cc1 (stereo not given in full),inactive,inactive,inactive,inactive,inactive,inactive,,,,,,
CC1CCC2C(C)(C)CC(C)(CO)C2(O)C1C(=O)O (stereo not given),inactive,inactive,inactive,inactive,inactive,inactive,,,,,,
